Assay outcomes as filed in PubChem.
Hits are enriched below; roughly 3.8% of the tested compounds scored in any of these assays.
PrP UTR inh: suppresses PrP 5' UTR mRNA reporter expression. cell-based PrP 5' UTR mRNA reporter, plate reader. inhibition, % (test concentration not listed). 340,000 tested, 0.35% active; in the data active means inhibition above about 52%
Y pestis TopoI: Y. pestis Topo-I inhibition via cleavage products; Y. pestis Topo-I cleavage product accumulation, plate reader; activity, % at 10 µM; 360,000 tested, 0.064% active; AID 504884; in the data active means activity above about 50%, passing the limit was not always enough; inconclusive means no clear call, values can overlap the other calls
Mtb hypoxia inh: inhibitors of hypoxia-regulated fluorescent reporter in Mycobacterium tuberculosis; 300,000 tested, 0.1% active; M. tuberculosis hypoxia-regulated fluorescent reporter, fluorescence; fluorescence inhibition, % (test concentration not listed); in the data active means fluorescence inhibition mostly above about 23%, no sharp cut-off; inactive means mostly below about 17%
GDH-TPI inh: GDH-TPI coupled enzyme inhibition counter-screen. GDH-TPI coupled enzyme counterscreen, NADH absorbance. inhibition, % at 4.8 µM. 360,000 tested, 1.2% active. AID 588335; in the data active means inhibition above about 30%
PrPC surface inh: reduces human prion protein on the cell surface; 370,000 tested, 0.43% active; cell surface PrPC, TR-FRET read-out; inhibition, % at 13.8 µM; in the data active means inhibition above about 24%
Mtb FBA inh: inhibitors of M. tuberculosis fructose-bisphosphate aldolase | inhibition, % at 1 µM | purified M. tuberculosis FBA, fluorescence read-out | 360,000 tested, 2.3% active; in the data active means inhibition above about 27%
Target sequence (P9WQA3 whole entry, looked up): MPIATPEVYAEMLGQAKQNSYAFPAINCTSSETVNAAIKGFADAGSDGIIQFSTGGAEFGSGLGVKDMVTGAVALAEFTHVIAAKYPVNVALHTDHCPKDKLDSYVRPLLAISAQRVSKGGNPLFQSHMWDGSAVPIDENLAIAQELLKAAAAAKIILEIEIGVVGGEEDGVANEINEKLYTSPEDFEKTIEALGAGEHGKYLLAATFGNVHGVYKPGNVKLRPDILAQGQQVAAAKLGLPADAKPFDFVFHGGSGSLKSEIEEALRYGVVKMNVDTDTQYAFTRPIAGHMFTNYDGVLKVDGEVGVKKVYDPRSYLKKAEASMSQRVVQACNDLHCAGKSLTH
PrP 5UTR single: prion 5' UTR mRNA inhibition, cherry-pick retest. 1,100 tested, 48% active. AID 504592. inhibition, % at 2.5 µM. cell-based prion protein 5' UTR reporter, plate reader. shares compounds with PrP UTR inh; in the data active means inhibition above about 54%; inconclusive means no clear call, values can overlap the other calls
Hits are given with their value; i = inactive; ? = inconclusive; nt = no result shown.

SMILES | PrP UTR inh | Y pestis TopoI | Mtb hypoxia inh | GDH-TPI inh | PrPC surface inh | Mtb FBA inh | PrP 5UTR single
Cc1ccc(-n2cccn2)c([C@@H]2C[C@H]3CN(C)C(=O)[C@]34CCCN24)c1 | 67.5 | i | i | i | i | i | i
Cc1c(OCC(=O)NCc2ccncc2)ccc2c3c(c(=O)oc12)CCC3 | i | i | nt | i | i | i | nt
CCc1ccc(C(=O)Nc2nc3ccccc3[nH]2)cc1 | 62.7 | i | nt | i | i | i | ?
COc1ccccc1NS(=O)(=O)c1cccc(C(=O)NN=Cc2ccc3c(c2)OCCO3)c1 | nt | nt | i | nt | nt | nt | nt
CC(NC(=O)c1nc[nH]c1C(=O)NCC(=O)OCc1ccccc1)C(=O)OCc1ccccc1 (stereo unspecified) | nt | nt | i | nt | nt | nt | nt
Cc1nnc(C)n1N=Cc1ccc2c(c1)OCCO2 | nt | nt | i | nt | nt | nt | nt
CC(=O)Nc1c(-c2ccc(F)cc2)nc2ccccn12 | i | i | i | i | i | i | nt
CC(=O)Nc1ccc(SCC(Cc2ccccc2)N2CCC(C)CCC2=O)cc1 (stereo unspecified) | nt | nt | i | nt | nt | nt | nt
CC1(C)CC(=O)C(C=Nc2ccc(O)cc2)=C(O)C1 | i | i | i | i | i | i | nt
Cc1ccc(-c2nc(-c3ccccn3)no2)cc1Cl | 71.5 | i | nt | i | i | i | 64.1
COC(=O)CSc1nc2cc(OC)ccc2cc1C#N | i | i | i | i | i | i | nt
CCC1=C(OC(=O)N(CC)CC)N2C(=O)OC(=NCCc3c[nH]c4ccccc34)[C@]2(C)C2C1=CCC1C(=O)N(C)C(=O)C12 (stereo partly specified) | nt | nt | i | nt | nt | nt | nt
O=C(CN1C(=O)c2ccccc2S1(=O)=O)c1ccccc1Cl | 69.0 | i | nt | i | i | i | 70.5
O=[N+]([O-])c1cccc(C=NNc2ccc3ccccc3n2)c1O | 55.9 | i | nt | i | i | i | i
COCC(C)N=Cc1c(O)[nH]c2ccccc12 (stereo unspecified) | i | i | i | i | i | i | nt
CSC1=NC(C)(C)C=C(C=Cc2c(Cl)cccc2Cl)N1 | nt | nt | i | nt | nt | nt | nt
COc1ccc(CC(=O)Nc2ccc3c(c2)C(=O)N(CCC(=O)O)C3=O)cc1 | i | i | i | i | i | i | nt
COc1cccc(/C=N/Nc2ccc(C(=O)O)cc2)c1O | 88.1 | i | nt | i | i | i | 89.7
COc1cc(-c2noc(C)c2-c2ccc(N(C)C)nc2)cc(OC)c1OC | 66.6 | i | i | i | i | i | 89.9
Cc1csc(NC(=O)c2ccc(N3CCCC3=O)cc2)n1 | 55.5 | i | i | i | i | i | ?
COc1cc(C=NNC(=O)CC2(C)OCCCO2)ccc1OCc1ccc(Cl)cc1Cl | nt | nt | i | nt | nt | nt | nt
CC(=O)Nc1cc(C)ns1 | 68.8 | i | nt | i | i | i | ?
CCCC1CCCO[C@@](C(=O)NCc2ccc(S(C)(=O)=O)cc2)(C(F)(F)F)C1 (stereo partly specified) | nt | nt | i | nt | nt | nt | nt
COc1cc(OC)cc(C(=O)N2CCN(Cc3ccccc3Br)CC2)c1 | 85.5 | i | i | i | i | i | i
COC(=O)C1=C(c2ccc(OCc3ccccc3)cc2)CC2CCC1N2C(=O)NCc1ccc(OC)c(OC)c1 (stereo unspecified) | nt | nt | i | nt | nt | nt | nt
SMILES | PrP UTR inh | Y pestis TopoI | Mtb hypoxia inh | GDH-TPI inh | PrPC surface inh | Mtb FBA inh | PrP 5UTR single
COCC=CC1=CC2=CC(=O)C(C)(OC(=O)c3cnc4ccccc4n3)C(=O)C2=CN1CCN1CCOCC1 (stereo unspecified) | nt | nt | i | nt | nt | nt | nt
CC1CCc2c(sc(NC(=O)CSc3ncn[nH]3)c2C#N)C1 (stereo unspecified) | 70.0 | i | i | i | i | i | 78.7
COc1ccc(CN(C)CC(=O)Nc2ccccc2C(F)(F)F)cc1 | 80.6 | i | i | i | i | i | i
Cc1cc(C(=O)NN=Cc2ccco2)c2ccccc2n1 | nt | nt | i | nt | nt | nt | nt
COc1cc(OC)nc(N=CN(C)C)n1 | nt | nt | i | nt | nt | nt | nt
CCCNC(=O)Cn1nc(C(F)(F)F)cc1C | 58.0 | i | i | i | i | i | i
CCn1c(O)c(N=NC(=O)CNC(=O)c2ccco2)c2ccccc21 | i | i | i | i | i | i | nt
O=C(O)C(=O)C(=Cc1ccccc1)c1ccc2ccccc2n1 | nt | nt | i | nt | nt | nt | nt
COC(=O)Nc1ccc(S(=O)(=O)N2CCCCC2C(=O)NCc2ccco2)cc1 (stereo unspecified) | 89.2 | i | i | i | i | i | i
Nc1ccc2c(c1)C(=O)N(CCCC(=O)O)C2=O | i | i | i | i | i | i | nt
O=C(NC(=S)Nn1cnnc1)c1ccccc1Cl | 78.3 | i | i | i | i | i | i
COc1ccc(/C=C/CN2CCN(Cc3ccc(F)cc3)C(CCO)C2)cc1 (stereo unspecified) | i | i | i | i | i | i | nt
CC(C)c1nnc(NC(=O)CSc2nnc(NC(=O)c3c(F)cccc3F)s2)s1 | 79.4 | i | i | i | i | i | i
NC(=O)CCC1NC(=O)C2CCCN2C(=O)c2cc([N+](=O)[O-])cc(I)c2NCCCC(C(=O)NC(CC(=O)O)C(N)=O)NC1=O (stereo unspecified) | nt | nt | i | nt | nt | nt | nt
CCn1c(=O)c2cc(C(=O)Nc3ccc(OC)cc3OC)sc2c2ccccc21 | i | i | i | i | i | i | nt
CN(CCc1ccccc1)C(=O)c1cccc(NC(=O)Cc2cccc(NC(=O)C3CCCN(C(=O)C4CC4)C3)c2)c1 (stereo unspecified) | 53.3 | i | i | i | i | i | i
CN(Cc1ccccc1)C(=O)c1ccc(NC(=O)Cc2ccc(NC(=O)C3CCCN(C(=O)C4CC4)C3)cc2)cc1 (stereo unspecified) | 86.4 | i | i | i | i | i | i
COc1cccc(C(=O)O/N=C(\N)c2ccccn2)c1OC | 52.2 | i | i | i | i | i | ?
CC(=O)NC(=Cc1ccc2c(c1)OCO2)C(=O)NCCCO | nt | nt | i | nt | nt | nt | nt
COc1cc(CC(=O)N(c2ccccc2)c2nc(C)cs2)cc(OC)c1OC | 60.8 | i | i | i | i | i | i
O=C(O)c1cccc(COc2ccccc2Cl)c1 | 68.9 | i | i | i | i | i | 83.4
CCCOc1ncnc2c1[nH]c1ccc(C)cc12 | nt | nt | i | nt | nt | nt | nt
c1ccc(-c2ccc(-c3nc(-c4ccccn4)no3)cc2)cc1 | 88.8 | i | i | i | i | i | 90.8
CN(Cc1ccccc1)C(=O)COC(=O)c1cncc(Br)c1 | 71.5 | i | i | i | i | i | i
O=C(Nc1nc2ccccc2[nH]1)c1ccccc1F | 84.6 | i | i | i | i | i | 85.0
